Screening results deposited in PubChem by Broad Institute.
Shown are actives, neighbours in structure and some others; about 1.7% of the full set was active somewhere.
CFTR F508del cor = F508del CFTR correction, initial screen, CFBE line, single point; actives 0.36% (n = 350,000); activity (quench increase), % at 7.58 µM; AID 720511, 2013; CFBE cells, YFP halide quenching; stimulated with forskolin plus potentiator P3; % fluorescence drop versus neutral controls;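 active = mean added fluorescence quench of at least 8% versus neutral control, with both replicates also reaching 8%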;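 note: cells transiently co-express mutant CFTR-F508del with the halide-sensitive YFP; corrector assay measuring rescue of mutant channel to the surface after 24 h compound exposure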
Vif inh = HIV Vif self-association inhibitors, primary screen, imaging, HEK293T, single point; HEK293T cells, Vif self-association by quenched fluorescence, 24 h; inhibition, % at 7.49 µM; actives 0.35% (n = 340,000); AID 602346, 2012; in the data active = inhibition above about 50%, passing the limit was not always enough
FGF22 binding-1 = binders of human FGF22 protein, primary screen, FGF22 synaptogenesis inhibitor project, biophysical, thermal shift, single point; recombinant FGF22 thermal shift, SYPRO orange fluorescence; percent of sucrose octasulfate shift, DMSO zero; activity (Tm shift, normalised), % at 9.99 µM; actives 1.5% (n = 340,000);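 active = mean Tm shift, scaled 0 neutral to 100 positive control, at about 1.3% or above, every replicate too, limit read from the data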
Target sequence (Q9HCT0 whole entry, looked up): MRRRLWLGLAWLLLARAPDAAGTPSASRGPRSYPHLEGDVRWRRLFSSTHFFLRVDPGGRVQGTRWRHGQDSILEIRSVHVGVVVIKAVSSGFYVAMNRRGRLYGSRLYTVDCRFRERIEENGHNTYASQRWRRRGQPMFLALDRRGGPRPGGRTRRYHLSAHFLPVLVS
FGF22 binding-2 = binders of human FGF22 protein, dose response, FGF22 synaptogenesis inhibitor project, biophysical, thermal shift, cherry-pick retest. shares compounds with FGF22 binding-1. recombinant FGF22 thermal shift, SYPRO orange fluorescence. thermal shift activity, °C (ΔTm) at 38 µM. actives 2% (n = 1,000). AID 720646, 2013;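 active = fitted rise in melting shift crosses a set limit at or below the top valid dose tested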
FGF22 TSA = binders of human FGF22 protein, dose response, FGF22 synaptogenesis inhibitor project, biophysical, thermal shift, dry powder | shares compounds with FGF22 binding-1 | Thermal shift assay, SYPRO orange, melting temperature shift | Tm shift (activity), % at 38 µM | 50 tested, under 10 active;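 active = compounds whose fitted dose curve of melting temperature shift rises past a set threshold within the tested doses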
SYPRO no-protein = compound-only thermal shift signal without protein, dose response, artefact control for FGF22 binder project, biochemical, cherry-picked samples, RT-PCR instrument | compound-only SYPRO orange thermal shift counter-screen, no protein | AC50, µM (titrated, usually from 38 µM) | AID 743019, 2013 | shares compounds with FGF22 binding-1 | actives 2% (n = 1,000);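 active = rising signal whose fitted curve reaches the 0.54 level within the top valid dose, showing a melting point, actives reach about 13 µM in these data; inactive = the rest, including activity in the opposite direction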; note: value is where the raw curve crosses a fixed level and not half-maximal
A number is an active result; n = inactive; x = no result given.

SMILES | CFTR F508del cor | Vif inh | FGF22 binding-1 | FGF22 binding-2 | SYPRO no-protein | others
COCCNC(=O)CCc1nnc2ccc(N3CCC(C)CC3)nn12 | n | n | 1.6 | n | n
CCOC(=O)Nc1ccc(C)cc1NC(=O)OCC | x | n | x | x | x
COc1ccc(C(=O)N2CCC(NC(=O)C(Cc3ccccc3OC)NC(C)=O)CC2)cc1 (configuration not stated) | n | n | n | x | x
CN(C)C(=O)c1ccc(-c2ccc([C@@H]3[C@H](CO)N4CCCCN(CC5CC5)C[C@@H]34)cc2)cc1 | n | x | n | x | x
COc1ccc(-c2ccc3c(c2)[C@H]2[C@H](CCN2C(=O)Cc2cccnc2)[C@@H](CO)N3C)cc1 | n | x | n | x | x
O=C(Cn1cc(COc2ccc(Br)cc2[N+](=O)[O-])nn1)c1ccc(O)cc1 | n | n | 1.7 | n | n
Cc1cc(C(=O)Nc2cccc3c2O[C@H](CN(C)C(=O)NC2CCCCC2)[C@@H](C)CN([C@H](C)CO)C3=O)n(C)n1 | n | x | n | x | x
CC(=O)Nc1ccc(C(=O)N/N=C/c2cc(Br)cc(Br)c2O)cc1 | n | n | 2.8 | n | n
C[C@H](CO)N1C[C@H](C)[C@@H](CN(C)C(=O)Nc2cccc3ccccc23)Oc2c(NS(C)(=O)=O)cccc2C1=O | n | x | 1.8 | n | n
COc1cccc(NC(=O)CN(C)C(=O)c2cn(-c3ccccc3)nc2-c2cccs2)c1 | n | n | 2.1 | n | n
CC(C)C(C(=O)NC(C)(C)C)N1C(=O)c2ccccc2C1=O (configuration not stated) | x | n | x | x | x
CCCC(=O)Nc1ccc2c(c1)C(=O)N(C)[C@@H]1CC[C@@H](CC(=O)NCCCN(C)C)O[C@@H]1CO2 | n | x | n | x | x
O=C(O)c1ccccc1C(=O)NNc1ccc(F)cc1 | x | n | x | x | x
Cc1nc(C)c(-c2csc(Nc3ccc(S(N)(=O)=O)cc3)n2)s1 | n | n | n | x | x
O=C(NNC(=O)c1ccccc1F)c1ccc(NS(=O)(=O)c2ccc(F)cc2)cc1 | n | n | 1.8 | n | n
Cc1noc(C)c1S(=O)(=O)N(C)C[C@@H]1OCCCC[C@@H](C)Oc2ccc(NS(=O)(=O)c3ccccc3)cc2C(=O)N([C@@H](C)CO)C[C@@H]1C | n | x | n | x | x
COC(=O)C[C@@H]1CC[C@H]2[C@@H](COc3ccc(NC(=O)c4ccccc4OC)cc3C(=O)N2C)O1 | n | x | n | x | x
NS(=O)(=O)c1ccc(NC(=O)COc2ccc(Cl)cc2)cc1 | n | n | n | x | x
COc1ccc2c(c1)CC[C@@H]1[C@@H]2CC[C@]2(C)[C@@H](C(C)=O)C[C@@H]12 | n | n | n | x | x
Cc1nn(-c2ccccc2)c(C)c1-c1cc(C(=O)N/N=C/c2ccc(O)cc2)[nH]n1 | n | n | n | x | x
COc1ncc(-c2cccc3nccn23)c(OC)n1 | n | n | n | x | x
CC1(C)CCC(=O)N2CC[C@H]3C[C@H](OC(=O)Nc4ccccc4)C[C@@H]1[C@H]32 | n | n | 2.1 | n | n
C/C=C/c1ccc([C@@H]2[C@H](C#N)N(C(=O)CN3CCOCC3)[C@H]2CO)cc1 | n | x | 2.3 | n | n
COC(=O)CN1C(=S)N(c2ccc(F)cc2)C(=O)C1CC(=O)Nc1ccc(F)cc1 (configuration not stated) | n | n | n | x | x
CCC(=O)N1CCC2(CC1)CN(Cc1ccc3c(c1)OCO3)[C@@H](CO)c1c2c2ccc(OC)cc2n1C | n | x | n | x | x
SMILES | CFTR F508del cor | Vif inh | FGF22 binding-1 | FGF22 binding-2 | SYPRO no-protein | others
C[C@@H]1CN([C@H](C)CO)S(=O)(=O)c2ccc(-c3cncnc3)cc2O[C@@H]1CN(C)C | n | x | n | x | x
COc1ccc(S(=O)(=O)N(C)C[C@@H]2Oc3ccc(NC(=O)Nc4ccccc4)cc3CC(=O)N([C@H](C)CO)C[C@@H]2C)cc1 | n | x | 1.7 | n | n
COc1ccc(C(=O)c2sc3nc(-c4ccccc4)ccc3c2N)cc1OC | x | n | x | x | x
O=C(NNC(=O)c1ccccc1O)c1ccc(NS(=O)(=O)c2ccc(F)cc2)cc1 | n | n | n | x | x
C[C@@H]1CN([C@H](C)CO)C(=O)c2cc(NC(=O)Nc3ccc(C(F)(F)F)cc3)ccc2O[C@@H]1CN(C)Cc1ccc(C(=O)O)cc1 | n | x | 1.4 | n | n
O=[N+]([O-])c1ccc2nc(-c3ccccc3)[nH]c2c1 | x | n | 1.7 | n | n
CCCNC(=O)N1CC(=O)N2[C@H](C1)[C@@H](c1ccc(-c3cccc(C)c3)cc1)[C@@H]2CO | n | x | 6.9 | n | n
COc1ccc(NC(=O)N(C)C[C@H]2OCCCC[C@@H](C)Oc3ccc(NC(=O)Nc4ccc(F)cc4)cc3C(=O)N([C@@H](C)CO)C[C@H]2C)cc1 | n | x | n | x | x
O=C(Nc1ccc2c(c1)OCO2)N[C@@H]1CC[C@H](CCNC(=O)C2CCCCC2)O[C@H]1CO | n | x | n | x | x
O=C(NCC1CCCO1)c1cccc(NS(=O)(=O)c2ccccc2)c1 (configuration not stated) | n | n | x | x | x
COC(=O)CCS(=O)(=O)c1nc(-c2ccccc2)cc(C(F)(F)F)n1 | x | n | x | x | x
COc1ccc2sc(-c3ccc(S(C)(=O)=O)cc3)c(C#CCO)c2c1 | n | n | n | x | x
Nc1nonc1N/N=C\c1ccccc1 | n | n | 2.0 | n | n
CC(C)CC#Cc1ccc([C@@H]2[C@H](CO)N3CCCCN(C(=O)NC4CCCC4)C[C@@H]23)cc1 | n | x | n | x | x
